Counter-ions that a name gives are not always drawn.
What follows are molecules tested on Saccharomyces cerevisiae BY4741 SeMeCo community (assay: z-score of subpopulation abundance vs DMSO median, subpopulation auxotrophic for HL; higher = larger share of this subpopulation than in DMSO controls). Conditions: 10 µM; 24 h; SM minimal medium; subpopulation (auxotrophy): HL.
In short: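 Cells of a Saccharomyces cerevisiae BY4741 community, carrying four plasmids that each restored one auxotrophy and encoded a distinct fluorescent protein, were pre-grown overnight to OD600 1.0 and diluted to 0.3. A 70 µl volume was added to 384-well plates acoustically predosed with library drugs (10 µM final) and grown 24 h in minimal SM medium. After paraformaldehyde fixation, automated confocal microscopy was used, with single-auxotroph fluorescent strains for thresholds and autofluorescence correction. The abundance of each subpopulation was scored as a z-score against the vehicle-well median.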

Q: For `CC(C)NC(=N)NC(=N)Nc1ccc(Cl)cc1` [Proguanil], which “z-score of subpopulation abundance” value is on record?
A: -0.81

Q: Which “z-score of subpopulation abundance” value does the source give for `Nc1nc(O)c2ncn(CCC(CO)CO)c2n1` [Penciclovir] here?
A: -0.26

Q: `C=CC(C)(O)CCC=C(C)C` (configuration not stated) [Linalool] was tested. Which “z-score of subpopulation abundance” value did it give?
A: -0.47

Q: Which “z-score of subpopulation abundance” value does the source give for `CCCN1CCCC[C@H]1C(=O)Nc1c(C)cccc1C` [Ropivacaine] here?
A: -0.66

Q: For `CN1[C@@H]2CC[C@H]1C[C@@H](OC(=O)c1c[nH]c3ccccc13)C2` [Tropisetron], which “z-score of subpopulation abundance” value is on record?
A: 1.63

Q: Which “z-score of subpopulation abundance” value does the source give for `CC[C@H]1OC(=O)[C@H](C)[C@@H](O[C@H]2C[C@@](C)(OC)[C@@H](O)[C@H](C)O2)[C@H](C)[C@@H](O[C@@H]2O[C@H](C)C[C@H](N(C)C)[C@H]2O)[C@](C)(O)C[C@@H](C)/C(=N\OCOCCOC)[C@H](C)[C@@H](O)[C@]1(C)O` [Roxithromycin] here?
A: 0.42

Q: For `COc1ccccc1N1CCN(CCCNc2cc(=O)n(C)c(=O)n2C)CC1` [Urapidil HCl], which “z-score of subpopulation abundance” value is on record?
A: -0.53

Q: How did the “z-score of subpopulation abundance” value turn out when `C=C[C@H]1CN2CC[C@H]1C[C@H]2[C@H](O)c1ccnc2ccc(OC)cc12` [Quinine HCl Dihydrate] was run?
A: -0.28

Q: Which “z-score of subpopulation abundance” value does the source give for `Cc1nc(=O)c2cc(CN(C)c3ccc(C(=O)N[C@@H](CCC(=O)O)C(=O)O)s3)ccc2[nH]1` [Raltitrexed] here?
A: -0.37

Q: Which “z-score of subpopulation abundance” value does the source give for `CC(C)Cc1ccc(C(C)C(=O)O)cc1` (configuration not stated) [Ibuprofen Lysine] here?
A: -0.13

Q: Which “z-score of subpopulation abundance” value does the source give for `CN(C)CCc1c[nH]c2ccc(C[C@H]3COC(=O)N3)cc12` [Zolmitriptan] here?
A: 0.28

Q: `C[C@]12CC[C@@H]3c4ccc(O)cc4C[C@@H](CCCCCCCCC[S+]([O-])CCCC(F)(F)C(F)(F)F)[C@H]3[C@@H]1CC[C@@H]2O` (some centres not stated) [Fulvestrant] was tested. Which “z-score of subpopulation abundance” value did it give?
A: 0.87

Source: the supplement of paper PMC8975748
